# Measured values reported in PubChem BioAssay (NCI).
# About 83,000 compounds went through this panel and 20% of them were active in at least one assay; those are over-represented in the sample as a whole.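 Step 1: grow cells in 96-well plates. Step 2: add test compound at a single concentration. Step 3: incubate 48 h. Step 4: record percent growth.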 Values without a mark were called inactive. Calls of active or inactive are those of the source. How the source made its calls: active means growth percent below 10; inactive means the rest.
# What was measured:
# Assay in all cases: NCI-60 one-dose screen, 48 h (100 = growth as untreated, 0 = no growth, -100 = all killed)
# Details in all cases: 10 µM unless noted
# NCI-H23 lung = system: NCI-H23 lung
# NCI-H226 lung = system: NCI-H226 lung
# NCI-H322M lung = system: NCI-H322M lung
# HOP-62 NSCLC = system: HOP-62 NSCLC
# NCI-H460 lung = system: NCI-H460 lung
# HOP-92 NSCLC = system: HOP-92 NSCLC
# NCI-H522 lung = system: NCI-H522 lung
# A549/ATCC NSCLC = system: A549/ATCC NSCLC
# 786-0 renal = system: 786-0 renal
# COLO 205 colon = system: COLO 205 colon
# DU-145 prostate = system: DU-145 prostate
# MALME-3M melanoma = system: MALME-3M melanoma
# MDA-MB-231 breast = system: MDA-MB-231 breast
# RXF 393 renal = system: RXF 393 renal
# SF-295 CNS = system: SF-295 CNS
# SF-539 CNS = system: SF-539 CNS
# UACC-257 melanoma = system: UACC-257 melanoma
# M14 melanoma = system: M14 melanoma
# K-562 leukemia = system: K-562 leukemia
# SF-268 CNS = system: SF-268 CNS
Structure (SMILES),growth (NCI-H23 lung) [%],growth (NCI-H226 lung),growth (NCI-H322M lung) [%],growth (HOP-62 NSCLC),growth (NCI-H460 lung),growth (HOP-92 NSCLC) [%],growth (NCI-H522 lung) [%],growth (A549/ATCC NSCLC) [%],growth (786-0 renal) [%],growth (COLO 205 colon),growth (DU-145 prostate) [%],growth (MALME-3M melanoma) [%],growth (MDA-MB-231 breast) [%],growth (RXF 393 renal) [%],growth (SF-295 CNS) [%],growth (SF-539 CNS) [%],growth (UACC-257 melanoma) [%],growth (M14 melanoma),growth (K-562 leukemia) [%],growth (SF-268 CNS) [%]
SCc1ccc(CS)cc1,106,109%,98.2,102%,108%,77.2,108,110,98.1,116%,116,106,123,112,109,104,114,106%,,
COc1cc(-c2n/c(=C\c3c(O)[nH]c4cc(Cl)ccc34)cc3c2=Nc2ccccc2-3)cc(OC)c1OC,45.2,89.9%,62.3,23.3%,59.7%,27.2,54.6,59.5,34.5,58.6%,30.6,,53.1,28.7,,62.7,40.9,37.7%,49.1,22.5
COc1cc(OC)cc(-c2n/c(=C\c3c(O)[nH]c4ccc(Cl)cc34)cc3c2=Nc2ccccc2-3)c1,34,84.3%,93.2,72.5%,43.3%,92.6,60.7,58.5,39.3,90.5%,18.4,,64.5,76.8,,104,108,86%,28,52.8
COc1ccc2c(c1)CCCC21C(=O)Nc2c(Cl)cccc21 (stereo not drawn),86,85.9%,88.1,55.7%,94.4%,72.3,27.7,68.7,78.9,80.6%,93,63.3,77.4,86.5,,73.3,83.8,38.8%,,75.8
CCOc1cccc(/C=N/NC(=O)Cc2ccc(Nc3ccnc(C(F)(F)F)c3)cc2)c1O,39,-1.59% (active),36.8,7.88% (active),0.302% (active),46.7,13.4,47.3,29,4.75% (active),33.2,34.3,26.8,51.1,47.9,17.4,21.9,3.19% (active),,18.2
O=C(Nc1ccc(Br)cc1)Nc1ccccc1Cl,63.2,80%,119,92.7%,93.3%,90.5,56.8,82.5,83.4,106%,91.1,,72.5,83,,89.3,88,89.2%,84.5,93.8
CN(C)c1ccc(C(c2ccccc2)c2ccc(N(C)C)cc2)cc1,79.1,95.2%,128,104%,99%,63.4,88.3,91.8,97.5,111%,101,,98.5,107,,112,98.1,93%,73.4,89.9
COc1ccc(/C(=C\c2ccc3c(c2)OCO3)C(=O)Nc2nc3ccccc3s2)cc1,106,97.6%,94.4,95.5%,110%,104,81.5,93.9,97.2,110%,102,95.3,102,118,,104,99.7,107%,,96
Fc1ccc2nc(-c3ccc(-c4noc(-c5ccc(Cl)cc5)n4)cc3)[nH]c2c1,104,97.1%,107,103%,103%,105,87.1,100,86.5,116%,98.5,,106,110,,100,101,107%,92.5,105
